Measured values published in PubChem BioAssay AID1159580 (chemical genetic matrix, 2015).
Where “and” joins values, the source holds several entries; their conditions need not be identical. Identical values can stand only once. About 2,000 (36%) of roughly 5,500 compounds were called active. Inconclusive results (about 18%) are left out. Rule as the data show it: active = normalized growth mostly below about 0.91 (no sharp cut-off); inconclusive = no clear call, values can overlap the other calls; inactive = mostly above about 0.92. Some of the results follow.

Assay: chemical genetic growth profiling, strain panel (AID 1159580);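 also: tested at 20 µM; growth read once vehicle control cultures reached saturation at 30 °C; 1 = growth at the plate median or of vehicle wells; lower values mean less growth of the strain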
Settings: S. cerevisiae deletion strains, growth OD

Measured: normalized growth

CC(C)C1CCC(C(=O)N[C@@H](Cc2ccccc2)C(=O)O)CC1 (some centres not stated)
inactive: locus YAL013W, strain DEP1, hits give low values 0.994 | locus YAL021C, strain ccr4, hits give low values 0.97 | locus YAL026C, strain drs2, hits give low values 0.978 | locus YAL030W, strain snc1, hits give low values 0.975 | locus YBL061C, strain skt5, hits give low values 0.973 | locus YBR009C, strain hhf1, hits give low values 0.983 | locus YBR021W, strain FUR4, hits give low values 0.969 | locus YBR023C, strain chs3, hits give low values 0.973 | locus YBR171W, strain sec66, hits give low values 0.962 | locus YBR229C, strain ROT2, hits give low values 1.01 | locus YBR231C, strain swc5, hits give low values 0.956 | locus YBR279W, strain paf1, hits give low values 0.973 | locus YCL011C, strain gbp2, hits give low values 0.976 | locus YCL016C, strain dcc1, hits give low values 0.967 | locus YCL029C, strain bik1, hits give low values 1.02 | locus YCL061C, strain MRC1, hits give low values 0.972 | locus YCL069W, strain vba3, hits give low values 0.979 | locus YCR088W, strain abp1, hits give low values 0.971 | locus YDL005C, strain med2, hits give low values 0.974 | locus YDL035C, strain GPR1, hits give low values 0.982 | locus YDL040C, strain nat1, hits give low values 0.974 | locus YDL074C, strain BRE1, hits give low values 0.987 | locus YDL101C, strain DUN1, hits give low values 1 | locus YDL134C, strain PPH21, hits give low values 1.01 | locus YDL185W, strain tfp1, hits give low values 1.02 | locus YDL192W, strain arf1, hits give low values 1.01 | locus YDR001C, strain nth1, hits give low values 0.972 | locus YDR069C, strain doa4, hits give low values 0.986 | locus YDR101C, strain arx1, hits give low values 1.02 | locus YDR137W, strain rgp1, hits give low values 0.96 | locus YDR150W, strain NUM1, hits give low values 0.995 | locus YDR159W, strain sac3, hits give low values 0.989 | locus YDR162C, strain NBP2, hits give low values 0.987 | locus YDR195W, strain ref2 0.962 | locus YDR297W, strain sur2, hits give low values 0.976 | locus YDR318W, strain mcm21, hits give low values 1.01 | locus YDR334W, strain swr1, hits give low values 0.968 | locus YDR335W, strain msn5, hits give low values 0.974 | locus YDR388W, hits give low values 1.01 | locus YDR392W, strain spt3, hits give low values 0.985 | locus YDR502C, strain sam2, hits give low values 1.01 | locus YEL003W, strain gim4, hits give low values 0.988 | locus YEL037C, strain rad23, hits give low values 0.971 | locus YEL061C, strain CIN8 (second series), hits give low values 0.973 | locus YEL061C, strain CIN8, hits give low values 0.992 | locus YER015W, strain faa2, hits give low values 0.986 | locus YER016W, strain bim1, hits give low values 0.98 | locus YER110C, hits give low values 1.02 | locus YER111C, strain swi4, hits give low values 0.98 | locus YER155C, strain BEM2 (second series), hits give low values 0.958 | locus YER155C, strain BEM2, hits give low values 0.928 | locus YER167W, strain BCK2, hits give low values 0.994 | locus YFR010W, strain ubp6, hits give low values 0.968 | locus YGL078C, strain dbp3, hits give low values 1.01 | locus YGL086W, strain mad1, hits give low values 1.01 | locus YGL167C, strain pmr1, hits give low values 0.967 | locus YGL173C, strain kem1, hits give low values 0.97 | locus YGL227W, strain vid30, hits give low values 0.969 | locus YGL240W, strain doc1, hits give low values 0.985 | locus YGL248W, strain PDE1, hits give low values 1.01 | locus YGL253W, strain hxk2, hits give low values 0.97 | locus YGR078C, strain PAC10, hits give low values 0.984 | locus YGR135W, strain pre9, hits give low values 1.01 | locus YGR229C, strain SMI1, hits give low values 0.949 | locus YGR252W, strain gcn5, hits give low values 0.994 | locus YHR013C, strain ard1, hits give low values 0.953 | locus YHR027C, strain rpn1, hits give low values 0.993 | locus YHR030C, strain SLT2, hits give low values 1.01 and 0.98 | locus YHR079C, strain IRE1 (second series), hits give low values 1.01 | locus YHR079C, strain IRE1, hits give low values 0.986 | locus YHR094C, strain hxt1, hits give low values 1.01 | locus YHR129C, strain ARP1, hits give low values 1.01 | locus YHR142W, strain chs7, hits give low values 0.965 | locus YHR200W, strain rpn10, hits give low values 1.01 | locus YIL066C, strain RNR3, hits give low values 0.989 | locus YIL073C, strain SPO22, hits give low values 0.989 | locus YIL125W, strain kgd1, hits give low values 1.01 | locus YIR030C, strain dcg1, hits give low values 1.02 | locus YJL092W, strain hpr5, hits give low values 0.983 | locus YJL095W, strain BCK1 (second series), hits give low values 0.979 | locus YJL095W, strain BCK1, hits give low values 1 and 1.02 | locus YJL115W, strain asf1, hits give low values 0.978 | locus YJL129C, strain trk1, hits give low values 0.963 | locus YJL134W, strain LCB3, hits give low values 0.996 | locus YJL154C, strain vps35, hits give low values 0.973 | locus YJL164C, strain tpk1, hits give low values 0.992 | locus YJL166W, strain qcr8, hits give low values 0.979 | locus YJL168C, strain set2, hits give low values 1.01 | locus YJL187C, strain SWE1 (second series), hits give low values 1.01 | locus YJL187C, strain SWE1, hits give low values 0.983 | locus YJR043C, strain POL32, hits give low values 0.99 | locus YJR066W, strain TOR1, hits give low values 0.956
